Most compounds without a hit are left out; they make up all but 8% or so of the library.
Marburg entry = Marburg virus entry inhibition | Potency, µM (top dose mostly 49.2 µM), hits mostly inhibitors | actives 6.5% (n = 18,000) | Marburg virus pseudotype entry/binding inhibition, cell-based
Lassa entry = inhibitors of Lassa virus binding or entry into cells. actives 4.1% (n = 18,000). Potency, µM (doses to about 49.2 µM), actives largely listed as inhibitors. Lassa virus pseudotyped entry inhibition, cell-based qHTS. AID 720533
Large screens that a line does not name were inactive; ! = repeats disagree. The call rests on the fitted dose curve; tested in HEK293 cells.

O=C1C2=C(C(=O)c3ccccc31)[C@H]1O[C@](CCCCN3C(=O)c4ccccc4C3=O)(Cc3ccccc31)O2	none
COc1ccc(-c2nc3cc(C)ccc3cc2CN(C(=O)c2cccs2)C2CC2)cc1OC	Lassa entry inconclusive
COC1C[C@@H](O[C@@H]2C(C)C(=O)OC(C)C(C)[C@H](OC(C)=O)C(C)C(=O)[C@@]3(CO3)CC(C)C(OC3OC(C)CC(N(C)C)[C@H]3OC(C)=O)C2C)OC(C)[C@@H]1OC(C)=O (some centres not stated)	none
O=c1oc2ccccc2c2c1[C@H]1O[C@](c3ccsc3)(Cc3c1ccc1ccccc31)O2	none
C=CCOC(=O)C(C(C)=O)[C@@H](NC(=O)OC)c1cccc(F)c1 (some centres not stated)	none
COc1ccc(CNc2nc(-c3ccccc3CN(C)C)nc3ccccc23)c(OC)c1	Marburg entry 7.9µM, Lassa entry inconclusive
NS(=O)(=O)c1ccc(Nc2cc(-c3ccc(O)c(F)c3)[nH]n2)cc1	none
C1CCC(C(CC2CCCCN2)C2CCCCC2)CC1 (configuration not stated)	Marburg entry 3.98µM, Lassa entry inconclusive
COC(=O)C1=C(C)N(Cc2ccccc2)C(=S)NC1CCc1ccccc1 (configuration not stated)	none
CCOC(=O)Nc1ccc2c(c1)N(C(=O)CN(C)C)c1ccccc1CC2	Marburg entry 40µM, Lassa entry inconclusive
c1ccc([C@H]2CNCc3ccccc32)cc1	none
CC[C@@H](C(=O)[C@@H](C)[C@@H](O)[C@H](C)[C@@H]1O[C@@H]([C@@H](CC)C(=O)O)CC[C@@H]1C)[C@H]1O[C@]2(C=C[C@@H](O)[C@]3(CC[C@@](C)([C@H]4CC[C@](O)(CC)[C@H](C)O4)O3)O2)[C@H](C)C[C@@H]1C	Lassa entry 3.16µM
COc1cc(NS(C)(=O)=O)ccc1Cc1c2ccccc2nc2ccccc12	Marburg entry 2µM, Lassa entry inconclusive
Cc1c(C(=O)N2CC3CCC2C3)sc2ncnc(NCCc3c[nH]c4ccccc34)c12 (configuration not stated)	Lassa entry inconclusive
O=c1ncccn1[C@@H]1O[C@H](CO)C(O)[C@@H]1O (some centres not stated)	none
CCCC1CCCCN1 (configuration not stated)	none
O=C(CCl)c1ccc(Cl)cc1Cl	Marburg entry 8.9µM, Lassa entry 13µM
COC(=O)N[C@H](C(C(=O)OC)=C(C)NCc1ccccc1)c1ccco1	none
C=C1CCC(O)C/C1=C/C=C1\CCC[C@]2(C)[C@@H]([C@H](C)CCCC(C)C)CC[C@@H]12 (some centres not stated)	none
O=P(O)(O)O	Marburg entry 6.3µM, Lassa entry 35µM
CC1=CC[C@@H](C)O[C@@]2(C1)C(=O)Nc1ccccc12	none
CC#CCN1C(=O)NC(c2ccccc2)C(C(=O)OCC)=C1c1ccccc1 (configuration not stated)	none
C=CCN(C)CCCCCCOc1ccc(C(=O)c2ccc(Br)cc2)c(F)c1	Marburg entry 4µM, Lassa entry inconclusive
CCOC(=O)C1=C(C)NC(C)=C(C(=O)OC)[C@@H]1c1cccc([N+](=O)[O-])c1	none
CCCN1CCC=C(c2ccc(Nc3nc(Nc4ccccc4C(N)=O)c4cc[nH]c4n3)c(C)c2)C1	Marburg entry inconclusive
CCCCCCCCCCCCCCCC[N+](C)(C)CC	Marburg entry 10µM, Lassa entry 16µM
Fc1ccc(-c2ncn(CCCN3CCOCC3)c2-c2ccncc2)cc1	none
CC(=O)O.CC(=O)O.[Cd]	Marburg entry 2.8µM, Lassa entry 7.9µM
O=c1c(O)cc(C2Oc3cc(O)cc(O)c3CC2O)cc2c(C3Oc4cc(O)cc(O)c4CC3O)cc(O)c(O)c12 (configuration not stated)	Marburg entry 12.6µM
CN1CCN(c2ncnc3ccc(-c4ccccc4C#N)cc23)CC1	none
COc1cc(C(NC(=O)C(F)(F)F)c2cc3ccccc3o2)cc(OC)c1OC (configuration not stated)	none (no result: Lassa entry)
CN1C2CCC1CC(C(=O)OC(CO)c1ccccc1)C2 (configuration not stated)	none
Nc1nc(=S)c2ncn([C@H]3O[C@@H](CO)[C@@H](O)[C@@H]3O)c2[nH]1	Marburg entry 2µM, Lassa entry inconclusive
CC(C)C[C@H]1COc2c(Cl)cccc2S(=O)(=O)N1Cc1cccc(F)c1	none
COc1ccc(CN2CCCC(c3nc(-c4ccncc4)ncc3-c3ccccc3C)C2)c(OC)c1 (configuration not stated)	Marburg entry 3.55µM, Lassa entry 17.8µM
Nc1ccc(O)cc1	Marburg entry 50µM, Lassa entry 45µM
CCCCCCCCCCCCCCCCCC[N+](C)(C)CCC[Si](OC)(OC)OC	none
C=C1C(=C/C=C2\CCC[C@]3(C)[C@@H]([C@H](C)/C=C/[C@@H](O)C4CC4)CC[C@@H]23)C[C@@H](O)C[C@@H]1O	Lassa entry 14µM
O=C1c2ccccc2C(=O)C1c1ccc(F)cc1	none
C/C=C(/C)C(=O)O[C@H]1C(C)=C2[C@H]([C@@H]1OC(=O)CCCCCCC)[C@@](C)(OC(C)=O)C[C@H](OC(=O)CCC)[C@@]1(O)[C@H]2OC(=O)[C@@]1(C)O	Marburg entry 22.4µM, Lassa entry 44.7µM
O=C(NN=C1C[C@@H](O)[C@H](O)[C@H]2[C@@H]3C(=O)N(C[C@@H]4CCCO4)C(=O)[C@@H]3CC[C@@H]12)OCc1ccccc1	none (no result: Lassa entry)
CC(CN(C)C)CN1c2ccccc2Sc2ccc(C(F)(F)F)cc21 (configuration not stated)	Marburg entry 10µM, Lassa entry 32µM
Cc1cccc(CNc2nc(-c3cccc(NS(C)(=O)=O)c3)nc3ccccc23)c1	Marburg entry inconclusive
c1ccc(CN(CC2=NCCN2)c2ccccc2)cc1	Marburg entry inconclusive
Nc1ccccc1C(=O)C=Cc1ccccc1	none
COC(=O)N[C@@H](C=Cc1ccccc1)[C@@H](C)[N+](=O)[O-]	none
C=CCOC(=O)C(C(C)=O)[C@@H](NC(=O)OC)c1ccco1 (some centres not stated)	none

Screens as filed in PubChem.
